Experimental data as given in PubChem BioAssay (Tox21).
Unmarked numbers belong to inactive results. The source made the active and inactive calls. Unless noted, the call rests on the fitted dose curve.

Each molecule was assayed against Thyrotropin-releasing hormone receptor (Homo sapiens) (UniProt P34981) (assay: qHTS assay to identify small molecule antagonists of the thyrotropin-releasing hormone receptor (TRHR) signaling pathway (AID 1346877; active means well fitted inhibition curve with a large enough effect in the repeat runs, not every such curve was filed as active)). Settings: TRHR-HEK293, TRH-induced calcium fluorescence, antagonist mode; series mostly up to 51.3 µM.
How it was run: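 Kinetic fluorescence (3 min, 1 s resolution) following stimulation with TRH at 1 nM final; HEK293 cells bearing human TRHR; 5 min compound preincubation at RT; concentration-response over 15 points, triplicates.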
On the % scale 0 is the no-effect control and ±100 the full control effect.

Sequence of Thyrotropin-releasing hormone receptor (Homo sapiens) (P34981 whole entry, looked up): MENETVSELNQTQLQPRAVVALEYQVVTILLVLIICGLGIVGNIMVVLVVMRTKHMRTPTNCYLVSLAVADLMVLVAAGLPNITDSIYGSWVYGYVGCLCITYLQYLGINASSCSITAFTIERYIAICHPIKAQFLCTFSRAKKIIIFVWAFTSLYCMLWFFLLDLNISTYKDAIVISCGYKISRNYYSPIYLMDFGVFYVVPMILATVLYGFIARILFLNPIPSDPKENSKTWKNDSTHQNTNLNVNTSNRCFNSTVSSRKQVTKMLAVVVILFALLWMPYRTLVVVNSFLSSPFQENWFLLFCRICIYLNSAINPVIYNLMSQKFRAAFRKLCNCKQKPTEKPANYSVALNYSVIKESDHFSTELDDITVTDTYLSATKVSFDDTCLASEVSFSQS

SMILES | outcome | activity, negative = inhibition
O=C(CCS)OCC(COC(=O)CCS)(COC(=O)CCS)COC(=O)CCS | inactive | 
C/C(C=O)=C\c1ccccc1 | inactive | 
O=C(O)CCS | inactive | 
CC1C(C)(C)C2=C(C(=O)CCC2)C1(C)C (stereo not drawn) | inactive | 
CC(C)CC(O)CC(C)C | inactive | 
CCCCCc1ccco1 | inactive | 
NC(=O)c1ccccc1[N+](=O)[O-] | inactive | 
O=C(O)c1cccc(C[C@@H]2COc3ccc(OCc4nc5cc(F)ccc5s4)cc3[C@@H]2O)c1 | inactive | 
CCCCCC | inactive | 
CC(C)(C(=O)c1cccnc1)c1cccnc1 | inactive | 
Cc1cc(CCC(=O)OCCOCCOCCOC(=O)CCc2cc(C)c(O)c(C(C)(C)C)c2)cc(C(C)(C)C)c1O | inactive | 
O=C(O)CO | inactive | 
O=C(O)CCC(=O)OC[C@@H](NC(=O)C(Cl)Cl)[C@H](O)c1ccc([N+](=O)[O-])cc1 | inactive | 
Nc1ccc(N=Nc2ccc(N)cc2)cc1 | inactive | 
CC(C)(C)CCCCCCOC(=O)c1ccccc1C(=O)OCCCCCCC(C)(C)C | inactive | 
CC(C)C(=O)OCCOc1ccccc1 | inactive | 
CCCCCCCCCCCCCCN(C)C |  | 0.781% [at 10.5 µM]
BrC(Br)C(Br)Br | inactive | 
COc1cc(NS(=O)(=O)c2ccc(N)cc2)nc(C)n1 | inactive | 
COc1ccc(CCN(C)CCCN2CCc3cc(OC)c(OC)cc3CC2=O)cc1OC | inactive | 

SMILES | outcome | activity, negative = inhibition
O=NN(CCCl)C(=O)NCCCl | inactive | 
O=C(Nc1ccc(C(=O)O)c(O)c1)c1ccccc1 | inactive | 
C=C(C)C(=O)OCCC(F)(F)C(F)(F)C(F)(F)C(F)(F)C(F)(F)C(F)(F)F | inactive | 
CCN(CC)CCOc1ccccc1C(=O)CCc1ccccc1 | inactive | 
CC(C)COC(=O)COc1cc(Cl)c(Cl)cc1Cl | inactive | 
CCOCCC(=O)OCC | inactive | 
O=C(O)c1cc(Cl)cc(Cl)c1O | inactive | 
CC(O)Cn1cnc2c1c(=O)n(C)c(=O)n2C (stereo not drawn) | inactive | 
COC(=O)CC(C(C)=O)C(=O)OC (stereo not drawn) | inactive | 
CCc1ccc(C)cc1 | inactive | 
Cc1ccc(NC(=O)N(C)C)cc1NC(=O)N(C)C | inactive | 
O=C(O)c1ccc(O)cc1O | inactive | 
OCC(CO)n1cnc(-c2ccc(F)cc2)c1-c1ccnc(Oc2ccccc2)n1 | inactive | 
CC(=O)Oc1cccc(O)c1 | inactive | 
CC(C)c1ccc(C#N)cc1 | inactive | 
N[C@@H](Cc1cc(I)c(O)c(I)c1)C(=O)O | inactive | 
CSSc1ccoc1C | inactive | 
CNc1c2c(nn1C)CCCC2 | inactive | 
ClC1=C(Cl)C1(Cl)Cl | inactive | 

The molecules below were run against Thyrotropin-releasing hormone receptor (Homo sapiens) (UniProt P34981) (assay: qHTS assay to identify small molecule agonists of the thyrotropin-releasing hormone receptor (TRHR) signaling pathway (AID 1346891;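 further: HEK293 cells expressing TRHR with calcium dye readout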)). Settings: TRHR-HEK293 calcium fluorescence, agonist mode; series mostly up to 57.6 µM.
How it was run: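 HEK293/TRHR cells, 1500 per well, 18 h 37 °C; Ca dye 2 h 37 °C; pin-tool compound addition (agonist mode); kinetic fluorescence 3 min, 1 s reads; 15 concentrations, triplicate.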

SMILES | outcome | activation
O=C(CCS)OCC(COC(=O)CCS)(COC(=O)CCS)COC(=O)CCS | inactive | 
C/C(C=O)=C\c1ccccc1 | inactive | 
O=C(O)CCS | inactive | 
CC1C(C)(C)C2=C(C(=O)CCC2)C1(C)C (stereo not drawn) | inactive | 
CC(C)CC(O)CC(C)C | inactive | 
CCCCCc1ccco1 | inactive | 
NC(=O)c1ccccc1[N+](=O)[O-] | inactive | 
O=C(O)c1cccc(C[C@@H]2COc3ccc(OCc4nc5cc(F)ccc5s4)cc3[C@@H]2O)c1 | inactive | 
CCCCCC | inactive | 
CC(C)(C(=O)c1cccnc1)c1cccnc1 | inactive | 
Cc1cc(CCC(=O)OCCOCCOCCOC(=O)CCc2cc(C)c(O)c(C(C)(C)C)c2)cc(C(C)(C)C)c1O | inactive | 
O=C(O)CO | inactive | 
O=C(O)CCC(=O)OC[C@@H](NC(=O)C(Cl)Cl)[C@H](O)c1ccc([N+](=O)[O-])cc1 | inactive | 
Nc1ccc(N=Nc2ccc(N)cc2)cc1 | inactive | 
CC(C)(C)CCCCCCOC(=O)c1ccccc1C(=O)OCCCCCCC(C)(C)C | inactive | 
CC(C)C(=O)OCCOc1ccccc1 | inactive | 
CCCCCCCCCCCCCCN(C)C |  | 1.06% [at 11.8 µM]
BrC(Br)C(Br)Br | inactive | 
COc1cc(NS(=O)(=O)c2ccc(N)cc2)nc(C)n1 | inactive | 
COc1ccc(CCN(C)CCCN2CCc3cc(OC)c(OC)cc3CC2=O)cc1OC | inactive | 

SMILES | outcome | activation
O=NN(CCCl)C(=O)NCCCl | inactive | 
O=C(Nc1ccc(C(=O)O)c(O)c1)c1ccccc1 | inactive | 
C=C(C)C(=O)OCCC(F)(F)C(F)(F)C(F)(F)C(F)(F)C(F)(F)C(F)(F)F | inactive | 
CCN(CC)CCOc1ccccc1C(=O)CCc1ccccc1 | inactive | 
CC(C)COC(=O)COc1cc(Cl)c(Cl)cc1Cl | inactive | 
CCOCCC(=O)OCC | inactive | 
O=C(O)c1cc(Cl)cc(Cl)c1O | inactive | 
CC(O)Cn1cnc2c1c(=O)n(C)c(=O)n2C (stereo not drawn) | inactive | 
COC(=O)CC(C(C)=O)C(=O)OC (stereo not drawn) | inactive | 
CCc1ccc(C)cc1 | inactive | 
Cc1ccc(NC(=O)N(C)C)cc1NC(=O)N(C)C | inactive | 
O=C(O)c1ccc(O)cc1O | inactive | 
OCC(CO)n1cnc(-c2ccc(F)cc2)c1-c1ccnc(Oc2ccccc2)n1 | inactive | 
CC(=O)Oc1cccc(O)c1 | inactive | 
CC(C)c1ccc(C#N)cc1 | inactive | 
N[C@@H](Cc1cc(I)c(O)c(I)c1)C(=O)O | inactive | 
CSSc1ccoc1C | inactive | 
CNc1c2c(nn1C)CCCC2 | inactive | 
ClC1=C(Cl)C1(Cl)Cl | inactive | 
